Values joined by “and” are separate entries in the source; they are usually repeats but may differ in a detail not shown here. Equal values may be shown once. Values without a mark were called inactive. Results filed as inconclusive are left out. Active and inactive are the calls of the source. Unless noted, the call rests on the fitted dose curve; in most records, active means well fitted curve in the direction sought with a large enough effect; inconclusive means small, poorly fitted or top-dose-only effect, or another doubt; inactive means no such curve, though single readings can be large; an effect the other way counts as inactive or inconclusive.

A short description of test [1]: qHTS assay for small molecule agonists of the antioxidant response element (ARE) signaling pathway measured by Nrf2-dependant transcriptional activity (AID 720636; active means well fitted curve in the direction sought with a large enough effect in the repeat runs; an effect the other way counts as inactive or inconclusive; further: potency means the concentration at half of the fitted maximal effect). As to conditions: ARE-luc HepG2, Nrf2 luciferase reporter, 16 h; series mostly up to 92.4 µM. In outline:
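ONE-Glo luminescence, read 30 min after reagent addition at room temperature, reflected ARE reporter activity in HepG2 cells that had been incubated with compound for 16 hr at 37 C in 1% dialyzed FBS.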
(qHTS replaces the single test concentration by a dilution series.)

The nature of test [2]: qHTS assay for small molecule antagonists of the retinoid-related orphan receptor gamma (ROR-gamma) signaling pathway - cell viability counter screen (AID 720652; active means well fitted curve in the direction sought with a large enough effect in the repeat runs; an effect the other way counts as inactive or inconclusive;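 further: CHO reporter cells with doxycycline-induced ROR-gamma expression; compound exposure lasted 16 hr before ATP read; on the % scale 0 is the no-effect control and ±100 the full control effect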). To be noted: RORgamma reporter cell line viability counter screen; series mostly up to 92.2 µM. In outline: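 CHO cells carrying TET-inducible ROR and RORE-luciferase reporter, plated 5 hr, then dosed with compound plus doxycycline. After 16 hr at 37 C, viability read as intracellular ATP by CellTiter-Glo luminescence.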

A short description of test [3]: qHTS assay for small molecule agonists of the antioxidant response element (ARE) signaling pathway measured by Nrf2-dependant transcriptional activity - cell viability counter screen (AID 720653; active means well fitted curve in the direction sought with a large enough effect in the repeat runs; an effect the other way counts as inactive or inconclusive; further: on the % scale 0 is the no-effect control and ±100 the full control effect). To be noted: ARE-bla HepG2 viability, CellTiter-Glo ATP luminescence, 16 h; max response: stronger effect = lower value. In outline: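 ARE-bla HepG2 cells (2,000/well) rested 5 hrs at 37C/5% CO2, then exposed to compounds in DMSO for 16 hrs. Viability was read in the same wells as intracellular ATP by luminescence, 30 min at room temperature after reagent addition.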

Test [4] in a line: qHTS assay for cell viability of HEK293 cells (AID 743288). Further: on the % scale 0 is the no-effect control and ±100 the full control effect; nearly all actives have a fitted effect of over 50% in size. As to conditions: ATP luminescence (CellTiter-Glo), 18 h; max response: stronger effect = lower value. In short, it runs like this: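 Environmental chemicals tested in qHTS format against parental HEK293 cells; 18 h treatment, 37 C; read-out ATP luminescence (CellTiter-Glo), 30 min RT development.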
Test [5] in a line: qHTS assay for cell viability of the p53RE-bla HCT-116 cell line (AID 743292). Further: on the % scale 0 is the no-effect control and ±100 the full control effect; nearly all actives have a fitted effect of over 55% in size. To be noted: p53RE-bla HCT-116 viability, ATP luminescence, 16 h; series mostly up to 95 µM. In short, it runs like this:
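After plating at 4,000 cells per well and a 5 h rest at 37 C, HCT-116 cells carrying p53RE-bla received test chemicals in DMSO. Sixteen hours later at 37 C, CellTiter-Glo was added and luminescence recorded following 30 min at room temperature.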

A short description of test [6]: qHTS assay for measurement of the activity of small molecule inhibitors on Zika virus induced Caspase-3 activity in human astrocytoma cells (AID 1224859).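 Further: plate controls were ZIKV-infected untreated cells for no effect and uninfected cells for full effect.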 As to conditions: SNB-19 ZIKV-induced caspase-3/7, luminescence, 6 h; series mostly up to 45.7 µM. In outline:
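Inhibition of Zika-induced caspase-3/7 activity: SNB-19 cells, 1 h compound pretreatment, ZIKV 2 FFU/cell for 6 h at 37 C, Caspase-Glo luminescence read-out.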

A short description of test [7]: qHTS for Activators of Parkin Expression: LOPAC Validation Assay (NLuc Reporter) (AID 720572;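 further: 0% = DMSO and 100% = positive control compound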). As to conditions: Parkin promoter NanoLuc reporter cells, luminescence; series mostly up to 46.1 µM. In outline: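 Neuronal line stably carrying a FLuc/NLuc coincidence reporter under the Parkin promoter, seeded 24 h, then dosed in 7-point series for 24 h at 37 C. NLuc luminescence read after FLuc; normalized to DMSO and positive control (100%).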

Test [8] is described as follows: qHTS for Activators of Parkin Expression: LOPAC Validation Assay (FLuc Reporter) (AID 720573;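 further: 0% = DMSO and 100% = positive control compounds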). As to conditions: Cell line, PRKN promoter firefly luciferase reporter; series mostly up to 46.1 µM. In short, it runs like this:
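FLuc luminescence read-out from a neuronal line expressing a Parkin-promoter-driven coincidence reporter. Cells treated 24 h at 37 C, 5% CO2 with compounds at 7 concentrations; signal increase normalized to DMSO and positive control.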

The target in test [9] is T1, Hexokinase-4 (Homo sapiens) + Glucokinase regulatory protein (Homo sapiens) (UniProt P35557+Q14397). In words: qHTS assay for inhibitors of recombinant human GCK-GKRP interaction: ADP-Glo assay (AID 743206).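 Further: plate controls were DMSO plus enzyme for no effect and no enzyme for full effect.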 As to conditions: ADP-Glo luminescence, 60 min; series mostly up to 76.9 µM. In short, it runs like this: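 GST-GCK and FLAG-GKRP (15 nM each in the dispensed mix, with 2 uM S6P) react with 0.4 mM ATP and 5 mM glucose (final) in Hepes pH 7.6 for 60 min at room temperature. ADP is measured by ADP-Glo luminescence.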
T1 sequence (P35557 whole entry, looked up): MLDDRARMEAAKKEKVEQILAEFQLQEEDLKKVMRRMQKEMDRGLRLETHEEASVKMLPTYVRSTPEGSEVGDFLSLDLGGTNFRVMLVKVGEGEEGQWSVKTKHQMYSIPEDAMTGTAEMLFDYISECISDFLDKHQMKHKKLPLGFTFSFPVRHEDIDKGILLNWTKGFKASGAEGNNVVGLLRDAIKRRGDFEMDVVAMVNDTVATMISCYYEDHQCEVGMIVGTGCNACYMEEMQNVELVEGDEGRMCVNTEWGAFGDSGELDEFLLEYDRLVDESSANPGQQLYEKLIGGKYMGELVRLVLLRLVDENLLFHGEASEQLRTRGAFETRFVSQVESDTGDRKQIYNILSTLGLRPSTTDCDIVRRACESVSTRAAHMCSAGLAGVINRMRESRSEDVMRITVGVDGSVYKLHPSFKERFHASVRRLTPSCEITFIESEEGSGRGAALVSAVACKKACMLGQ
T1 sequence (Q14397 whole entry, looked up): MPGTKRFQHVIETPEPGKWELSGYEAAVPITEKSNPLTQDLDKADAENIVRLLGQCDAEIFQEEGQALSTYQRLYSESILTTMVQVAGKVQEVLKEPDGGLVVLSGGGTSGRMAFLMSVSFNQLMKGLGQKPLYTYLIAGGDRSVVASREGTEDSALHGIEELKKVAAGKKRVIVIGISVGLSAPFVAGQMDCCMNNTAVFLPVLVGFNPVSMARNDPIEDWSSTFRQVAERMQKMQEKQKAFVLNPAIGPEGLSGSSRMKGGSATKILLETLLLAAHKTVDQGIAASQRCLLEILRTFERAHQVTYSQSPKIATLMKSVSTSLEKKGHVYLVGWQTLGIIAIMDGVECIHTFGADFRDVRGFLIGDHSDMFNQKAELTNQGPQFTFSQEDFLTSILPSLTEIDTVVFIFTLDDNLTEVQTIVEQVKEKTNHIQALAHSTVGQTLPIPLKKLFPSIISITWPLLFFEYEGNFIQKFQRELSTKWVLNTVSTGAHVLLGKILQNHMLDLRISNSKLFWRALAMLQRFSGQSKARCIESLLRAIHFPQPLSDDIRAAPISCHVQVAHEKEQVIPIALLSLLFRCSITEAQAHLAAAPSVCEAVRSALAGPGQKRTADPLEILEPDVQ

Test [10] deals with T1, Hexokinase-4 (Homo sapiens) + Glucokinase regulatory protein (Homo sapiens). In words: qHTS assay for inhibitors of recombinant human GCK-GKRP interaction: HTRF assay (AID 743207).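 Further: 0% = DMSO with GCK present and -100% = DMSO wells lacking GCK.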 To be noted: recombinant GCK-GKRP HTRF binding, 60 min, with sorbitol-6-phosphate; series mostly up to 57.5 µM. In short, it runs like this: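 HTRF read-out (ex 320 nm; 615/665 nm emission) after 60 min RT equilibration of 5 nM GST-GCK, 5 nM FLAG-GKRP, 2 uM S6P, compound and anti-FLAG/anti-GST detection antibodies; signal normalized between DMSO wells with and without GCK.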

A short description of test [11]: qHTS Assay for Identifying Gametocytocidal Compounds (AID 743244). Further: potency means the concentration at half of the fitted maximal effect.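 On max response: on the % scale 0 is the no-effect control and ±100 the full control effect; actives lower the fluorescent signal which means gametocytes are killed.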 As to conditions: P. falciparum 3D7 stage III-V gametocytes, alamarBlue, 72 h; max response: stronger effect = lower value. In outline: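 Using 20,000 stage III–V 3D7 gametocytes per well, compounds were incubated 72 h under 37 °C/5% CO2. Viability was then assessed by 24 h alamarBlue reduction, measured fluorometrically at 525/598 nm.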

The target in test [12] is T1, Hexokinase-4 (Homo sapiens) + Glucokinase regulatory protein (Homo sapiens). In words: qHTS assay for inhibitors of recombinant human GCK-GKRP interaction: Diaphorase-coupled assay (AID 743205). As to conditions: G6PDH/diaphorase resorufin fluorescence; series mostly up to 57.5 µM. In short, it runs like this: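 Resorufin fluorescence (525/590 nm), read each minute over 30 min, reports GCK activity coupled via G6PDH and diaphorase. Reaction: 10 nM GST-GCK, 10 nM FLAG-GKRP, 5 mM glucose, 0.4 mM ATP, 0.15 mM NADP+, 0.1 mM resazurin.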

For `CN(C)c1ccc(N=NS(=O)(=O)O)cc1`, the Potency in [1] was 54.5 µM (active). Further, the Potency entry in test [2], in [5] and in test [6] was “inactive” in each case. In addition, the max response in test [3] was -12.4% and -28.6%; in test [4], -6.45% and -13.1%.

With `CCCC1(C)C(C#N)(C#N)C1(C#N)C#N`, the Potency entry in test [7], in test [8], in [9], in test [10] and in [6] was “inactive” in each case. Moreover, the Potency in test [11] was 2.24 µM (active).

With `CCOC(=O)N1CCN(/[N+]([O-])=N/Oc2ccc([N+](=O)[O-])cc2[N+](=O)[O-])CC1`, the Potency result in [7], in test [8], in [9], in [10] and in [6] was “inactive” throughout.

With `Nc1ncnc2c1ncn2[C@@H]1O[C@H](COP(=O)(O)OP(=O)(O)OP(=O)(O)OP(=O)(O)OC[C@@H]2O[C@H](n3cnc4c(N)ncnc43)[C@@H](O)[C@H]2O)[C@@H](O)[C@H]1O`, the Potency entry in test [7], in [8], in test [9] and in test [6] was “inactive” each time. The max response in test [11] is 11.9%.

As to `CCCOC(=O)c1ccc(O)cc1`, the Potency result in test [1], in test [2], in [5] and in [6] was “inactive” in each case. Moreover, the max response is -5.7% and -1.43% and -2.37% in [3]; -1.64% and -4.63% in [11]; -5.57% and 0.165% and 2.13% in test [4].

For `O=C(O)/C=C/C(O)c1ccc(Cl)cc1` (configuration not stated), the Potency result in [7], in [8], in test [9], in [10] and in [6] was “inactive” each time. The max response in [11] is -3.84% and 16.6%.

For the compound `C#C[C@]1(O)CC[C@H]2[C@@H]3CCc4cc(O)ccc4[C@H]3CC[C@@]21C`, the Potency entry in test [1], in [2], in test [5] and in test [6] was “inactive” in each case. Moreover, the max response in test [3] is 6.34% and 7.49%; in test [11] it was 16.7%; in test [4] it was -11.3% and -0.854%.

For `C#CCN1C(C)=C(C(=O)OC)C(c2cccc([N+](=O)[O-])c2)C(C(=O)OCC)=C1C` (configuration not stated), the Potency result in test [8], in test [9], in test [10] and in test [6] was “inactive” in each case.

For `COc1ccccc1N1CCN(CCN(C(=O)c2ccc(I)cc2)c2ccccn2)CC1`, the Potency entry in test [7], in test [8], in test [9], in [10] and in [6] was “inactive” each time. In addition, the max response in [11] was 4.76%.

For the compound `O=c1[nH]c2cc(Cl)c(Cl)cc2[nH]c1=O`, the Potency entry in test [7], in test [9] and in [6] was “inactive” in each case. In [12], the outcome was inactive.

As to `CCCCN1CCC(n2c(=O)[nH]c3ccccc32)CC1`, the Potency entry in test [7], in [8], in test [9], in [10] and in [6] was “inactive” throughout. Moreover, the max response in test [11] is 5.22%.

The values are drawn from PubChem BioAssay (NCATS).
